Laboratory results from paper PMC4336329 (PLoS ONE, 2015).
The campaign covered roughly 310,000 compounds. About 14,000 (4.5%) showed an effect of 50% or more. Effects have a minus sign here. The entries come from a sample that favours strong results as a whole.

biological target: human ether-à-go-go-related gene (hERG) potassium channel (human, UniProt Q12809); assay: primary screen, population patch clamp on CHO cells stably expressing hERG; higher = less effect of the substance
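Note: peak tail current of the secondary pulse compared with the same well before compound.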

Sequence of human ether-à-go-go-related gene (hERG) potassium channel (Q12809 whole entry, looked up): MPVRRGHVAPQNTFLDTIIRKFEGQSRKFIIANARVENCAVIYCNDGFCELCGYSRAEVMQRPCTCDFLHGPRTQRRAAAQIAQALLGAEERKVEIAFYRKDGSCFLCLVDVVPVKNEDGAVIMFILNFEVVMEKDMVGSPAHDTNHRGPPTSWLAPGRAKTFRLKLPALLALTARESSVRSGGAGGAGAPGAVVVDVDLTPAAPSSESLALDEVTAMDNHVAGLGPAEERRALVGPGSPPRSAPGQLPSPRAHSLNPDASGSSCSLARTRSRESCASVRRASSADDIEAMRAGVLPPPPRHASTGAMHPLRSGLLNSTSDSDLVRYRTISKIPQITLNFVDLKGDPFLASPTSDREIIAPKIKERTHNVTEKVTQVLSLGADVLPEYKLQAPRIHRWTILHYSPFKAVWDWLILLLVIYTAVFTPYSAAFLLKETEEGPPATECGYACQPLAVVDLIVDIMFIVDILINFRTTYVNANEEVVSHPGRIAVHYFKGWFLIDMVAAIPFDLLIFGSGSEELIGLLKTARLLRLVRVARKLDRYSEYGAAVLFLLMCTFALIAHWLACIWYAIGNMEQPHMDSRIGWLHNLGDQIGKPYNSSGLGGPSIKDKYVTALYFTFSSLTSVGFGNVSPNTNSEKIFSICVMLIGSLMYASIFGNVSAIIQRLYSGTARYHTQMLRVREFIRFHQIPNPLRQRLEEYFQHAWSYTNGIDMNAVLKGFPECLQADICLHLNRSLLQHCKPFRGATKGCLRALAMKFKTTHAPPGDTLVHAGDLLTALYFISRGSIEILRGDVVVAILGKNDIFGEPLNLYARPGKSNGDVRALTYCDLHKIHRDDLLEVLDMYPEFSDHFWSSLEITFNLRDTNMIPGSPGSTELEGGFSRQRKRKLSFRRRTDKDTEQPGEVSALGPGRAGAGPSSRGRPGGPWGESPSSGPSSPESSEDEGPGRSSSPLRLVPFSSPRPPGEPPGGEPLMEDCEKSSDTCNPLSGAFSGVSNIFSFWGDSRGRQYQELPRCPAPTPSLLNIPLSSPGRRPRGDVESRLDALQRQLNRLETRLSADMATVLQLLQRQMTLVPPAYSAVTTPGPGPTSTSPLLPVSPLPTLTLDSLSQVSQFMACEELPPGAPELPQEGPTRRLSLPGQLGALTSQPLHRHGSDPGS

| Structure (SMILES) | hERG current change (%, negative = inhibition) at 10uM [%] |
| --- | --- |
| CSc1ccc(C(=O)N2CCC(CCC(=O)NC3CC3)CC2)cc1 | -30.8 |
| CC(CCc1ccccc1)N1CCN(C)CC1 (stereo not drawn) | -20.4 |
| CCOC(=O)c1sc(=S)n(-c2ccc(Cl)cc2)c1C | -37.4 |
| O=C(CSc1nnnn1C1CC2C=CC1C2)Nc1ccc(C(=O)O)cc1 (stereo not drawn) | -6.04 |
| O=C(CN1CCN(c2ccc(F)cc2)CC1)N(C1CCCC1)C1CCS(=O)(=O)C1 (stereo not drawn) | -40.4 |
| CC1CCC(C(=O)c2c(O)c3ccccc3oc2=O)CC1 (stereo not drawn) | 15.9 |
| CC(C)CNc1nc(N)c([N+](=O)[O-])c(N2CCCCCC2)n1 | -0.987 |
| Cc1ccc2nc(N(CCCN(C)C)C(=O)c3ccc(S(=O)(=O)N(C)C)cc3)sc2c1.Cl | -42.1 |
| COCCOC(=O)c1c(C)oc2ccc(NS(=O)(=O)c3cccs3)cc12 | -51.4 |
| CN(C)CCCCOc1ccccc1F.O=C(O)C(=O)O | 14.4 |
| O=C(Nc1nccs1)C12CC3CC(C1)CC(C(=O)Nc1nccs1)(C3)C2 | -11.1 |
| COc1cccc(Cl)c1NC(=O)N1CCN(c2cc(C)nc3ccccc23)CC1 | -75.3 |
| CCN1CCC(n2nccc2NC(=O)c2ccccc2Cl)CC1 | -21 |
| O=C(/C=C/c1ccco1)Nc1ccc(CN2CCOCC2)cc1 | -31.3 |
| Cc1cc(C)cc(C(=O)Nc2ccncc2)c1 | 7.83 |
| c1ccc(-c2ccc(CN3C[C@@H]4C(c5ccccc5)C5(c6ccccc6)CC4(C5)[C@H]3c3ccccc3)cc2)cc1 (stereo partly drawn) | -5.02 |
| O=C1NC(=O)C(Nc2cccc3ccccc23)S1 (stereo not drawn) | 7.89 |
| CC1CCN(S(=O)(=O)c2ccc(NC(=O)CCN3C(=O)C4CC=CCC4C3=O)cc2)CC1 (stereo not drawn) | -25.3 |
| Cc1oc2cc3oc(=O)c(CCC(=O)N4C[C@H]5C[C@@H](C4)c4cccc(=O)n4C5)c(C)c3cc2c1C | -54 |
| CCN(CC)CC(=O)N1CCCC(C(=O)c2ccccc2OC)C1 (stereo not drawn) | -10.3 |
| Cc1cccc(N2CCN(C(=O)CCS(=O)(=O)c3ccc4c(c3)oc(=O)n4C)CC2)c1C | -51.2 |

| Structure (SMILES) | hERG current change (%, negative = inhibition) at 10uM [%] |
| --- | --- |
| CCN1CCCC1Cn1cnc2c([nH]c3ccc(Cl)cc32)c1=O (stereo not drawn) | -76.5 |
| COc1ccccc1OCCC(=O)OCC(=O)c1c(N)n(C)c(=O)n(C)c1=O | -10.3 |
| COC(=O)CN1C(CN2CCOCC2)=Nc2ccc(Br)cc2C1c1ccccc1 (stereo not drawn) | -75.3 |
| CS(=O)(=O)N1CCC(C(=O)NCc2ccco2)CC1 | 6.1 |
| Cc1ccc(S(=O)(=O)N(C)C)cc1NC(=O)COC(=O)C1CC1 | 16.2 |
| CCOc1ccc(Nc2ccc([N+](=O)[O-])c3nonc23)cc1 | -53.9 |
| CCOc1ccccc1NC(=O)CN1C(=O)C(=O)N(Cc2ccco2)C1=O | 8.17 |
| Cc1ccc2c(C(=O)CN3CCCC(C)C3)c(C)[nH]c2c1 (stereo not drawn) | -14.8 |
| CC1(C)CC(=O)C2=C(C1)OC(/N=C/N1CCOCC1)=C(C#N)C2c1ccccc1 (stereo not drawn) | -11 |
| COCCN1CN=C(Nc2nc3ccccc3o2)NC1 | 13.5 |
| COc1ccccc1Oc1ccc(N2CC(C(=O)OCC(=O)c3ccccc3)CC2=O)cc1 (stereo not drawn) | 18 |
| COc1ccc(CNC(=O)[C@H](Cc2c[nH]c3ccccc23)NC(=O)[C@@H]2Cc3ccccc3CN2)cc1 | -53.9 |
| Cc1ccc(C)c(N2CCN(C(=O)c3ccc(N4CCOCC4)c([N+](=O)[O-])c3)CC2)c1 | -21.2 |
| COc1ccc(S(=O)(=O)NC2CCCC2)cc1C(N)=O | 4.15 |
| COc1ccc([C@H]2/C=C\CN(S(=O)(=O)c3ccc4ccccc4c3)[C@@H](C)C(=O)N2Cc2ccc(F)cc2)cc1 | 6.43 |
| O=C(CCCc1ccccc1)N1CCN(c2ccc([N+](=O)[O-])cc2)CC1 | -64.7 |
| CCN(CCn1cccn1)C(=O)CCc1nnc(-c2ccc3c(c2)OCO3)o1 | -5.68 |
| O=C(CCC1CCN(Cc2ccc(C#CCCO)cc2)CC1)NC1CC1 | -46.7 |
| CCC(C)[C@H]1COCCS(=O)(=O)N1Cc1ccccc1F (stereo partly drawn) | -18.5 |
| COc1ccc(C)cc1NC(=O)Nc1ccc(C(=O)N2CCCC2)cc1 | -23 |
| Clc1cc(Cl)cc(Nc2ncn[nH]2)c1 | -8.8 |

| Structure (SMILES) | hERG current change (%, negative = inhibition) at 10uM [%] |
| --- | --- |
| CC(C)c1ccc(/C=C2\SC(=O)N(CC(=O)NCCCn3ccnc3)C2=O)cc1 | -76.9 |
| COc1ccc(CCNC(=O)CN2CCN(Cc3ccccc3F)C2=O)cc1OC | 8.26 |
| COc1ccc(/C=C(\NC(=O)c2ccc(C)cc2)C(=O)N2CCCCC2)cc1 | -55.2 |
| O=C(NC1CCCC1)c1cc2nc(-c3ccco3)cc(C(F)(F)F)n2n1 | 20.1 |
| COc1ccc(CCC(=O)N2CCCC(Nc3ccc(OC)cc3)C2)cc1 (stereo not drawn) | -6.96 |
| O=C(Nc1ccc(C(=O)N2CCCC2)cc1)c1ccc(F)cc1Cl | 0.232 |
| O=C1CCCCCN1Sc1ccccc1 | 12 |
| CCOC(=O)N1CCN(Cc2cccs2)CC1 | 24.3 |
| CC(=O)Nc1ccc(C(=O)Nc2cccc(S(=O)(=O)NC3=NCCC3)c2)cc1 | 4.95 |
| CC(C)COc1ccc(/C(=N/O)c2ccccc2)cc1 | 11 |
| CCOc1ccc(/C=C2\SC(=S)N(N3C(=O)C4CC4C3=O)C2=O)cc1 (stereo not drawn) | 15.4 |
| O=C(Nc1ccccc1N1CCN(C(=O)c2ccc(Cl)cc2)CC1)c1cc2ccccc2o1 | -2.33 |
| COc1ccc2cc(CN(CCc3ccccc3)Cc3nnnn3CC3CCCO3)c(=O)[nH]c2c1 (stereo not drawn) | -31.3 |
| CC(NC(=O)CN1CCN(S(=O)(=O)c2ccc(Br)cc2)CC1)c1ccccc1 (stereo not drawn) | -36.9 |
| CCOc1ccc(NC(C(=O)Nc2cccc(C(C)=O)c2)c2ccccc2)cc1 (stereo not drawn) | -49.7 |
| COc1cc(C(=S)N2CCOCC2)ccc1OC(=O)c1ccc([N+](=O)[O-])cc1[N+](=O)[O-] | 17.1 |
| CC(C)c1ccc(C(=O)CC2(O)C(=O)N(CN3CCOCC3)c3ccccc32)cc1 (stereo not drawn) | 10.4 |
| O=C(N/C(=C/c1ccc(F)cc1)C(=O)N1CCCC1)c1ccccc1 | 19.5 |
| Cc1ccc(C(c2nnnn2CCc2ccccc2)N2CCC(C)CC2)cc1.Cl (stereo not drawn) | 13.8 |
| Cc1c(NC(=O)c2ccccc2)c(=O)n(-c2ccccc2)n1C | -3.48 |
| OC1CCN(Cc2cn(Cc3ccccc3)nc2-c2cc3ccccc3o2)CC1 | -50.7 |

| Structure (SMILES) | hERG current change (%, negative = inhibition) at 10uM [%] |
| --- | --- |
| O=C(Nc1sc2c(c1C(=O)N1CCOCC1)CCCCC2)c1cccnc1 | 17 |
| O=C(/C=C/c1cccs1)Nc1nccs1 | 15.8 |
| COc1ccc(CNC(=O)c2cc3c(=O)n4ccccc4nc3n(Cc3cccnc3)c2=N)cc1 | -58.6 |
| N#Cc1c(-c2ccccc2)c(-c2ccccc2)n(Cc2ccco2)c1NC(=O)c1cccs1 | 12.6 |
| COc1ccc(CCN(Cc2nc(-c3ccccc3)no2)Cc2nc(-c3ccccc3)no2)cc1OC | -3.37 |
| C=C(C)CSc1nnc(-c2ccccc2)n1N | -1.72 |
| Cc1ccc(NC2CCCN(C(=O)c3ccc(F)cc3)C2)cc1C (stereo not drawn) | -9.71 |
| COc1ccc(N2CCN(c3ccc(C(=O)O)cc3[N+](=O)[O-])CC2)cc1 | 11 |
| Cc1ccc2nc(C)c(C)nc2c1N | 8.1 |
| Cc1ccccc1OCCC(=O)OCC(=O)NCCNC(=O)COC(=O)CCOc1ccccc1C | 4.47 |
| Cc1ccc(S(=O)(=O)CCC(=O)OC(C)C(=O)NC2CCCCC2C)cc1 (stereo not drawn) | -1.21 |
| CNc1nc(Sc2ccc(C)cc2)cc(C(F)(F)F)n1 | 15.5 |
| CN(C)S(=O)(=O)c1ccc(N/C=C(\[N+](=O)[O-])S(=O)(=O)c2ccccc2)cc1 | 15.2 |
| Clc1ccc(CSc2nnc(-c3ccccn3)n2Cc2ccco2)c(Cl)c1 | -5.15 |
| COc1cc(Cl)ccc1NC(=O)COc1ccccc1C(=O)NN | -15.4 |
| CCOC(=O)c1c[nH]c2c(C)cc(C)cc2c1=O | -0.349 |
| Cc1cc(C)cc(OCC(=O)N2N=C(c3cccnc3)CC2(O)C(F)(F)F)c1 (stereo not drawn) | -15.3 |
| CCOC(=O)C1CCN(S(=O)(=O)c2ccc3c(c2)CCN3C(=O)C2CCC2)CC1 | 14.1 |
